Compounds with a hit are over-represented: about 3.3% of the library has one in this group of screens.
Tau fibril ThT – tau fibrillization inhibition (ThT binding). hit rate 2.1% among 270,000. recombinant tau K18 P301L, heparin-induced fibrillization, ThT fluorescence. Potency, µM (series often up to 57.4 µM), hits mostly inhibitors; further: nearly all actives have a fitted effect of over 55% in size
Target sequence (P10636 561-689 P618L limits assumed): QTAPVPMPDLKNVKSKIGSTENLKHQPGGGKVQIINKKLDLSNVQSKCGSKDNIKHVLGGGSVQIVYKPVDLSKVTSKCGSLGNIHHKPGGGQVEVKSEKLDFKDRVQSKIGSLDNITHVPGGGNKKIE
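ThT emission at 510 nm, taken 1 hr after adding 30 uM dye, quantifies aggregates formed when 20 uM heparin acts on human tau K18 P301L for 6 hr at 37 C.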
Tau fluor cs – counter-screen for tau fibril formation inhibitors | tau K18 P301L Alexa594 fluorescence, heparin fibrillization | hit rate 0.93% among 280,000 | Potency, µM (titrated, usually from 57.7 µM); further: nearly all actives have a fitted effect of over 55% in size
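Human tau K18 P301L (15 uM unlabeled, 0.24 uM Alexa 594-labeled) in 100 mM sodium acetate pH 7 with 20 uM heparin, 6 hr at 37 C. ThT 30 uM added, 1 hr ambient; Alexa 594 FP and total fluorescence read at 555/632 nm.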
NPSR antagonist – neuropeptide S receptor (human) antagonism, cAMP. CHO-NPSR cells, cAMP TR-FRET, antagonist mode. Potency, µM (titrated, usually from 38.3 µM), most hits filed as inhibitors. hit rate 1% among 220,000; further: nearly all actives have a fitted effect of over 50% in size
Target sequence (Q6W5P4 whole entry, looked up): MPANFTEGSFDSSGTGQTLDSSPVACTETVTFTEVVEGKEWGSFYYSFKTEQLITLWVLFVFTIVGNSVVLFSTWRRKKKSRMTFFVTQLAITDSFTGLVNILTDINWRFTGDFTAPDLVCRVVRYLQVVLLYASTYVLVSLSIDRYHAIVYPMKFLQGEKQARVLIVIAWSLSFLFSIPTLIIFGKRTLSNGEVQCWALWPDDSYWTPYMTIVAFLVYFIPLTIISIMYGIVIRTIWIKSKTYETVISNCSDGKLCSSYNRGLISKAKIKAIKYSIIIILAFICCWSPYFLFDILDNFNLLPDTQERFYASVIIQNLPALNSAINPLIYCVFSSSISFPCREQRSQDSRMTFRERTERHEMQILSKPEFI
Tau fibril FP – inhibitors of human tau fibril formation | Potency, µM (doses to about 57.7 µM), hits mostly inhibitors | hit rate 0.39% among 280,000 | AID 1468 | K18 P301L tau heparin fibrillization, Alexa594 FP, 6 h | P10636; further: nearly all actives have a fitted effect of over 55% in size
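Recombinant K18 P301L […], labeled with Alexa 594 at 0.24 uM over 15 uM unlabeled; heparin inducer 20 uM final; 37 C, 6 hr; FP endpoint.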
Luc counter – Kinase-Glo luciferase inhibition (counter-screen); Q27757; Kinase-Glo luciferase, ATP luminescence, 8 min; Potency, µM (top dose mostly 38.3 µM), usual class: inhibitors; hit rate 0.28% among 200,000; AID 1379; further: nearly all actives have a fitted effect of over 60% in size
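Recombinant Kinase-Glo luciferase, 10 uM ATP (linear range), luciferin; imidazole pH 7.2 / KCl / MgCl2 / Tween / BSA buffer; 8 min RT; luminescence.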
Numbers stand for hits; [ ] = remark or other dose. The call rests on the fitted dose curve; in most records, active means well fitted curve in the direction sought with a large enough effect; inconclusive means small, poorly fitted or top-dose-only effect, or another doubt; inactive means no such curve, though single readings can be large; an effect the other way counts as inactive or inconclusive.

Results for COc1c(O)c(O)cc2c1oc1c3ccccc3oc(=O)c21 ?
Tau fibril ThT: 7.94µM; Tau fluor cs: 10µM[quencher]; Tau fibril FP: inconclusive; Luc counter: inactive

Results for Cc1[nH][nH]c(=O)c1C(c1c(C)[nH][nH]c1=O)c1cn(C)c2ccccc12 ?
Tau fibril ThT: inactive; Tau fluor cs: inactive; NPSR antagonist: inactive; Tau fibril FP: inactive; Luc counter: inactive

What do the screens show for `Nc1ccc(Nc2ccccc2N)cc1`?
Tau fibril ThT: 15.8µM; Tau fluor cs: 14.1µM[quencher]; NPSR antagonist: inactive; Tau fibril FP: inconclusive; Luc counter: inactive

How did Cc1ccccc1NS(=O)(=O)c1ccc2[nH]cc(C(=O)NCCc3ccccc3)c(=O)c2c1 do in these assays?
Tau fibril ThT: inactive; Tau fluor cs: inconclusive; Tau fibril FP: 11µM

Results for Cn1c(=O)c2c(nc(N/N=C/c3ccc(OC(=O)c4ccco4)cc3)n2Cc2ccccc2Cl)n(C)c1=O ?
Tau fibril ThT: inconclusive; Tau fluor cs: 7.9µM[quencher]; NPSR antagonist: inactive; Tau fibril FP: inactive; Luc counter: inactive

How did Cc1ccc(NC(=O)Cn2cc(S(=O)(=O)c3ccc(C)cc3)c(=O)c3cc4c(cc32)OCO4)cc1 do in these assays?
Tau fibril ThT: inactive; Tau fluor cs: inactive; Tau fibril FP: inconclusive

What do the screens show for `Cc1ccc(C(=O)Oc2oc(-c3ccccc3)nc2C=Nc2ccc(N(C)C)cc2)cc1`?
Tau fibril ThT: inconclusive; Tau fluor cs: inactive; NPSR antagonist: inactive; Tau fibril FP: inactive; Luc counter: inactive

Results for O=C(N/N=C\c1cccc([N+](=O)[O-])c1O)C1COc2ccccc2O1 (stereo not drawn) ?
Tau fibril ThT: 7.9µM; Tau fluor cs: inactive; NPSR antagonist: inactive; Tau fibril FP: inactive; Luc counter: inactive

How did CCOc1c(Cl)cc(CNc2ccc(S(N)(=O)=O)cc2)cc1OC do in these assays?
Tau fibril ThT: inactive; Tau fluor cs: inactive; NPSR antagonist: inactive; Tau fibril FP: inactive; Luc counter: inactive

Results for COC(=O)N[C@H](C[N+](=O)[O-])C(C)(C)C ?
Tau fibril ThT: inactive; Tau fluor cs: inactive; Tau fibril FP: inactive; Luc counter: inactive

Results for COC(=O)c1ccc(NC(=O)CN2CCN(S(=O)(=O)c3ccc(Br)cc3)CC2)cc1 ?
Tau fibril ThT: inactive; Tau fluor cs: inactive; Tau fibril FP: inactive

How did Cc1cc(C)c2cc3c(N)c(C(=O)N4CCOCC4)sc3nc2c1 do in these assays?
Tau fibril ThT: 22µM; Tau fluor cs: inconclusive; NPSR antagonist: inactive; Tau fibril FP: inactive; Luc counter: inactive

Results for CN(C)c1cc2c(c(N(C)C)c1)C(=O)c1ccccc1C2=O ?
Tau fibril ThT: inactive; Tau fluor cs: inactive; NPSR antagonist: inconclusive; Tau fibril FP: inactive; Luc counter: 11µM

How did CCOC(=O)c1c(C)oc2c1c(C(c1ccccc1)N1CCOCC1)c(O)c1ccccc12 (stereo not drawn) do in these assays?
Tau fibril ThT: inactive; Tau fluor cs: inactive; NPSR antagonist: inconclusive; Tau fibril FP: inactive; Luc counter: inactive

How did O=C(NCCc1ccc(Cl)cc1)c1ccc(CS(=O)Cc2cccc(Cl)c2)o1 (stereo not drawn) do in these assays?
Tau fibril ThT: inactive; Tau fluor cs: inactive; Tau fibril FP: inactive

How did O=C(Nc1cc2ccc(O)cc2oc1=O)c1ccccc1 do in these assays?
Tau fibril ThT: inactive; Tau fluor cs: inactive; Tau fibril FP: inactive

How did Cc1ccc(CNC(=O)CSc2nnc(C)c3c(C)n(-c4ccccc4)nc23)cc1 do in these assays?
Tau fibril ThT: inconclusive; Tau fluor cs: inactive; Tau fibril FP: inactive

Results for COc1ccc(Cl)cc1C(=O)N/N=C/c1ccc(N2CCOCC2)cc1 ?
Tau fibril ThT: 11µM; Tau fluor cs: inactive; NPSR antagonist: inactive; Tau fibril FP: inactive; Luc counter: inactive

How did COc1ccc([N+](=O)[O-])cc1NC(=S)NC(C)=O do in these assays?
Tau fibril ThT: inactive; Tau fluor cs: inactive; NPSR antagonist: inactive; Tau fibril FP: inactive; Luc counter: inactive

Results for O=[N+]([O-])c1ccccc1N/N=C/c1c[nH]c2ccccc12 ?
Tau fibril ThT: 3.2µM; Tau fluor cs: 3.5µM[quencher]; NPSR antagonist: inactive; Tau fibril FP: inactive; Luc counter: inactive

What do the screens show for `O=C(/C=C/c1ccccc1)NC(=S)NNC(=O)c1ccco1`?
Tau fibril ThT: inconclusive; Tau fluor cs: inactive; NPSR antagonist: inactive; Tau fibril FP: inactive; Luc counter: inactive

Results for O=C(O)CN(CCN(CC(=O)O)CC(=O)O)CCN(CC(=O)O)CC(=O)O ?
Tau fibril ThT: inactive; Tau fluor cs: inactive; NPSR antagonist: inactive; Tau fibril FP: inactive; Luc counter: inactive

What do the screens show for `COc1ccc(C(=O)c2no[n+]([O-])c2C(=O)c2ccc(OC)cc2)cc1`?
Tau fibril ThT: 18µM; Tau fluor cs: inactive; NPSR antagonist: inactive; Tau fibril FP: inconclusive; Luc counter: inactive

How did O=C(NNc1ccccc1[N+](=O)[O-])Nc1ccc(Cl)c(Cl)c1 do in these assays?
Tau fibril ThT: 15.8µM; Tau fluor cs: 15.8µM[quencher]; NPSR antagonist: inactive; Tau fibril FP: inconclusive; Luc counter: inactive

Results for c1ccc(-c2nnc(-c3ccccn3)nc2NC2CCCCC2)cc1 ?
Tau fibril ThT: inactive; Tau fluor cs: inactive; NPSR antagonist: 10µM; Tau fibril FP: inactive; Luc counter: inactive

What do the screens show for `CCc1ccc(NS(=O)(=O)c2ccc(Cl)cc2OC)cc1`?
Luc counter: inactive

Results for Cc1ccc(-c2nc3cc(N)ccc3o2)c(C)c1 ?
Tau fibril ThT: inconclusive; Tau fluor cs: inactive; NPSR antagonist: inactive; Tau fibril FP: inactive; Luc counter: inactive

How did COc1ccc(O)c(/C=N/N=C2/C(=O)Nc3ccccc32)c1 do in these assays?
Tau fibril ThT: inconclusive; Tau fluor cs: inactive; NPSR antagonist: inactive; Tau fibril FP: inactive; Luc counter: inactive

Results for COc1ccc(NC(=O)Cn2ccn(-c3ccccc3)c(=O)c2=O)cc1 ?
Tau fibril ThT: inactive; Tau fluor cs: inactive; Tau fibril FP: inactive

Results for COc1cc(/C=N/NC(=O)C(Cc2c[nH]c3ccccc23)NC(=O)OCC(C)C)cc([N+](=O)[O-])c1O (stereo not drawn) ?
Tau fibril ThT: 14.1µM; Tau fluor cs: inactive; NPSR antagonist: inactive; Tau fibril FP: inactive; Luc counter: inactive

Results for Cc1ccc(NC(=O)c2ccoc2C)cc1C ?
Tau fibril ThT: inactive; Tau fluor cs: inactive; NPSR antagonist: inactive; Tau fibril FP: inactive; Luc counter: 10µM

Results for O=C(c1cccs1)c1ccc(-c2cccs2)s1 ?
Tau fibril ThT: inactive; Tau fluor cs: inactive; NPSR antagonist: inactive; Tau fibril FP: inactive; Luc counter: 7.94µM

How did N#CC1=C(N)n2c(s/c(=C\c3ccco3)c2=O)=C(C#N)C1c1ccco1 (stereo not drawn) do in these assays?
Tau fibril ThT: 20µM; Tau fluor cs: inactive; NPSR antagonist: inactive; Tau fibril FP: inconclusive; Luc counter: inactive

Results for COc1cc(/C=N/NC(=O)C(Cc2c[nH]c3ccccc23)NC(=O)OCC(C)C)cc([N+](=O)[O-])c1OCc1ccccc1 (stereo not drawn) ?
Tau fibril ThT: inactive; Tau fluor cs: inconclusive; NPSR antagonist: inactive; Tau fibril FP: inactive; Luc counter: inactive

How did c1ccc(-c2nc(-c3cccs3)[nH]c2-c2ccccc2)cc1 do in these assays?
Tau fibril ThT: inactive; Tau fluor cs: inconclusive; NPSR antagonist: inactive; Tau fibril FP: inactive; Luc counter: inactive

Compound activity deposited in PubChem by National Center for Advancing Translational Sciences (NCATS).
